# Data from PubChem BioAssay AID1159580 (chemical genetic matrix, 2015).
# About 2,000 (36%) of roughly 5,500 compounds were called active. Another 18% or so got no clear call; they are omitted. Some of the results follow. Unmarked numbers belong to inactive results. Rule as the data show it: active = normalized growth mostly below about 0.91 (no sharp cut-off); inconclusive = no clear call, values can overlap the other calls; inactive = mostly above about 0.92.
# Assay: chemical genetic growth profiling, strain panel (AID 1159580);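 also: tested at 20 µM; growth read once vehicle control cultures reached saturation at 30 °C; 1 = growth at the plate median or of vehicle wells; lower values mean less growth of the strain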
# Conditions: S. cerevisiae deletion strains, growth OD
smiles,measurement,setting,value
O=C(c1ccc(OCCN2CCCCC2)cc1)c1c(-c2ccc(O)cc2)sc2cc(O)ccc12,normalized growth,"locus YAL021C, strain ccr4, stronger effect = lower value",0.971
same,normalized growth,"locus YAL026C, strain drs2, stronger effect = lower value",0.987
same,normalized growth,"locus YAL030W, strain snc1, stronger effect = lower value",1.01
same,normalized growth,"locus YAL040C, strain CLN3, stronger effect = lower value",1.02
same,normalized growth,"locus YBL061C, strain skt5, stronger effect = lower value",1.01
same,normalized growth,"locus YBR009C, strain hhf1, stronger effect = lower value",1
same,normalized growth,"locus YBR023C, strain chs3, stronger effect = lower value",1.01
same,normalized growth,"locus YBR171W, strain sec66, stronger effect = lower value",1.04
same,normalized growth,"locus YBR231C, strain swc5, stronger effect = lower value",0.989
same,normalized growth,"locus YBR279W, strain paf1, stronger effect = lower value",1.02
same,normalized growth,"locus YCL011C, strain gbp2, stronger effect = lower value",1.02
same,normalized growth,"locus YCL016C, strain dcc1, stronger effect = lower value",1
same,normalized growth,"locus YCL061C, strain MRC1 (second series), stronger effect = lower value",0.998
same,normalized growth,"locus YCL061C, strain MRC1, stronger effect = lower value",1.01
same,normalized growth,"locus YCL069W, strain vba3, stronger effect = lower value",1.03
same,normalized growth,"locus YCR088W, strain abp1, stronger effect = lower value",1.02
same,normalized growth,"locus YDL005C, strain med2, stronger effect = lower value",1.04
same,normalized growth,"locus YDL040C, strain nat1, stronger effect = lower value",1.02
same,normalized growth,"locus YDR001C, strain nth1, stronger effect = lower value",1.02
same,normalized growth,"locus YDR069C, strain doa4, stronger effect = lower value",1.01
same,normalized growth,"locus YDR137W, strain rgp1, stronger effect = lower value",1.09
same,normalized growth,"locus YDR150W, strain NUM1, stronger effect = lower value",0.977
same,normalized growth,"locus YDR159W, strain sac3, stronger effect = lower value",0.984
same,normalized growth,"locus YDR195W, strain ref2",1.01
same,normalized growth,"locus YDR297W, strain sur2, stronger effect = lower value",1.01
same,normalized growth,"locus YDR334W, strain swr1, stronger effect = lower value",1.02
same,normalized growth,"locus YDR335W, strain msn5, stronger effect = lower value",1.03
same,normalized growth,"locus YDR363W, strain ESC2, stronger effect = lower value",0.983
same,normalized growth,"locus YDR392W, strain spt3, stronger effect = lower value",0.41 (active)
same,normalized growth,"locus YEL003W, strain gim4, stronger effect = lower value",1.02
same,normalized growth,"locus YEL037C, strain rad23, stronger effect = lower value",1.04
same,normalized growth,"locus YEL061C, strain CIN8 (second series), stronger effect = lower value",1.03
same,normalized growth,"locus YER002W, strain NOP16, stronger effect = lower value",1
same,normalized growth,"locus YER015W, strain faa2, stronger effect = lower value",1.01
same,normalized growth,"locus YER016W, strain bim1, stronger effect = lower value",1.01
same,normalized growth,"locus YER111C, strain swi4, stronger effect = lower value",1.03
same,normalized growth,"locus YER155C, strain BEM2 (second series), stronger effect = lower value",0.608 (active)
same,normalized growth,"locus YFR010W, strain ubp6, stronger effect = lower value",1.04
same,normalized growth,"locus YGL167C, strain pmr1, stronger effect = lower value",1.03
same,normalized growth,"locus YGL173C, strain kem1, stronger effect = lower value",1.01
same,normalized growth,"locus YGL227W, strain vid30, stronger effect = lower value",1.01
same,normalized growth,"locus YGL240W, strain doc1, stronger effect = lower value",0.967
same,normalized growth,"locus YGL253W, strain hxk2, stronger effect = lower value",1.02
same,normalized growth,"locus YHR013C, strain ard1, stronger effect = lower value",0.958
same,normalized growth,"locus YHR027C, strain rpn1, stronger effect = lower value",1.01
same,normalized growth,"locus YHR030C, strain SLT2, stronger effect = lower value",0.968
same,normalized growth,"locus YHR079C, strain IRE1, stronger effect = lower value",0.968
same,normalized growth,"locus YHR142W, strain chs7, stronger effect = lower value",0.983
same,normalized growth,"locus YJL092W, strain hpr5, stronger effect = lower value",1.01
same,normalized growth,"locus YJL095W, strain BCK1 (second series), stronger effect = lower value",1.02
same,normalized growth,"locus YJL095W, strain BCK1, stronger effect = lower value",1
same,normalized growth,"locus YJL115W, strain asf1, stronger effect = lower value",1.03
same,normalized growth,"locus YJL129C, strain trk1, stronger effect = lower value",1.01
same,normalized growth,"locus YJL154C, strain vps35, stronger effect = lower value",1.03
same,normalized growth,"locus YJL164C, strain tpk1, stronger effect = lower value",0.982
same,normalized growth,"locus YJL166W, strain qcr8, stronger effect = lower value",0.968
same,normalized growth,"locus YJL187C, strain SWE1, stronger effect = lower value",1.02
same,normalized growth,"locus YJR066W, strain TOR1, stronger effect = lower value",0.924
same,normalized growth,"locus YKL160W, strain elf1, stronger effect = lower value",0.982
same,normalized growth,"locus YKR026C, strain gcn3, stronger effect = lower value",1.01
same,normalized growth,"locus YKR091W, strain srl3, stronger effect = lower value",1.02
same,normalized growth,"locus YLL001W, strain dnm1, stronger effect = lower value",1.01
same,normalized growth,"locus YLL026W, stronger effect = lower value",1.01
same,normalized growth,"locus YLL041C, strain sdh2, stronger effect = lower value",1.02
same,normalized growth,"locus YLR027C, strain aat2, stronger effect = lower value",1.01
same,normalized growth,"locus YLR113W, strain HOG1, stronger effect = lower value",0.986
same,normalized growth,"locus YLR221C, strain rsa3, stronger effect = lower value",1
same,normalized growth,"locus YLR258W, strain gsy2, stronger effect = lower value",1.01
same,normalized growth,"locus YLR262C, strain YPT6 (second series), stronger effect = lower value",1.01
same,normalized growth,"locus YLR320W, strain mms22, stronger effect = lower value",0.911
same,normalized growth,"locus YLR342W, strain FKS1, stronger effect = lower value",1
same,normalized growth,"locus YLR357W, strain rsc2, stronger effect = lower value",0.964
same,normalized growth,"locus YLR370C, strain arc18, stronger effect = lower value",1.03
same,normalized growth,"locus YLR384C, strain iki3, stronger effect = lower value",1.04
same,normalized growth,"locus YML120C, strain ndi1, stronger effect = lower value",1.01
same,normalized growth,"locus YMR058W, strain fet3, stronger effect = lower value",1.01
same,normalized growth,"locus YMR125W, strain sto1, stronger effect = lower value",0.989
same,normalized growth,"locus YMR129W, stronger effect = lower value",1.02
same,normalized growth,"locus YMR205C, strain PFK2, stronger effect = lower value",0.981
same,normalized growth,"locus YMR231W, strain pep5, stronger effect = lower value",1.03
same,normalized growth,"locus YMR307W, strain GAS1, stronger effect = lower value",0.917
same,normalized growth,"locus YNL071W, strain lat1, stronger effect = lower value",0.854 (active)
same,normalized growth,"locus YNL128W, strain TEP1, stronger effect = lower value",1.02
same,normalized growth,"locus YNL175C, strain NOP13, stronger effect = lower value",0.993
same,normalized growth,"locus YNL183C, strain NPR1, stronger effect = lower value",0.965
same,normalized growth,"locus YNL197C, strain WHI3, stronger effect = lower value",0.998
same,normalized growth,"locus YNL209W, strain ssb2, stronger effect = lower value",1.01
same,normalized growth,"locus YNL224C, strain SQS1, stronger effect = lower value",1.01
same,normalized growth,"locus YNL248C, strain rpa49, stronger effect = lower value",0.986
same,normalized growth,"locus YNL322C, strain KRE1 (second series), stronger effect = lower value",1.02
same,normalized growth,"locus YNR049C, strain mso1, stronger effect = lower value",1.02
same,normalized growth,"locus YOR001W, strain rrp6, stronger effect = lower value",1
same,normalized growth,"locus YOR070C, strain gyp1, stronger effect = lower value",1.02
same,normalized growth,"locus YOR080W, strain dia2, stronger effect = lower value",1.02
same,normalized growth,"locus YOR083W, strain WHI5 (second series), stronger effect = lower value",0.997
same,normalized growth,"locus YOR083W, strain WHI5, stronger effect = lower value",0.979
same,normalized growth,"locus YOR106W, strain vam3, stronger effect = lower value",0.987
same,normalized growth,"locus YOR231W, strain MKK1, stronger effect = lower value",0.995
same,normalized growth,"locus YOR265W, strain rbl2, stronger effect = lower value",1.01
same,normalized growth,"locus YOR270C, strain vph1, stronger effect = lower value",1.01
same,normalized growth,"locus YOR290C, strain snf2, stronger effect = lower value",0.995
same,normalized growth,"locus YPL051W, strain arl3, stronger effect = lower value",0.977
same,normalized growth,"locus YPL055C, strain LGE1, stronger effect = lower value",0.826 (active)
same,normalized growth,"locus YPL078C, strain atp4, stronger effect = lower value",0.985
same,normalized growth,"locus YPL106C, strain sse1, stronger effect = lower value",1.01
same,normalized growth,"locus YPL240C, strain hsp82, stronger effect = lower value",1.03
same,normalized growth,"locus YPL241C, strain CIN2, stronger effect = lower value",1
same,normalized growth,"locus YPL256C, strain CLN2, stronger effect = lower value",0.97
